In all, about 110,000 compounds were measured (“z-score”: median about -0.1, highest 2% from about 2 on). For the sample, the highest values were picked, then their nearest neighbours and some compounds at random. Active and inactive are the calls of the source.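 Rule for the calls: active = z-score in the third read window above 3 or below -3; inactive = the rest.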
biological target: Metabotropic glutamate receptor 8 (Rattus norvegicus) (UniProt P70579); assay: mGluR8 Gi/Go-coupled signaling modulation – cell-based, rat, thallium flux, HTS, primary screen (AID 488969); settings: HEK293 rat mGluR8, GIRK (G protein-gated inwardly rectifying potassium channel) thallium flux, FluoZin2; at 10 µM; stronger effect = higher value; submaximal glutamate (EC20) added with thallium
Sequence (P70579 whole entry, looked up): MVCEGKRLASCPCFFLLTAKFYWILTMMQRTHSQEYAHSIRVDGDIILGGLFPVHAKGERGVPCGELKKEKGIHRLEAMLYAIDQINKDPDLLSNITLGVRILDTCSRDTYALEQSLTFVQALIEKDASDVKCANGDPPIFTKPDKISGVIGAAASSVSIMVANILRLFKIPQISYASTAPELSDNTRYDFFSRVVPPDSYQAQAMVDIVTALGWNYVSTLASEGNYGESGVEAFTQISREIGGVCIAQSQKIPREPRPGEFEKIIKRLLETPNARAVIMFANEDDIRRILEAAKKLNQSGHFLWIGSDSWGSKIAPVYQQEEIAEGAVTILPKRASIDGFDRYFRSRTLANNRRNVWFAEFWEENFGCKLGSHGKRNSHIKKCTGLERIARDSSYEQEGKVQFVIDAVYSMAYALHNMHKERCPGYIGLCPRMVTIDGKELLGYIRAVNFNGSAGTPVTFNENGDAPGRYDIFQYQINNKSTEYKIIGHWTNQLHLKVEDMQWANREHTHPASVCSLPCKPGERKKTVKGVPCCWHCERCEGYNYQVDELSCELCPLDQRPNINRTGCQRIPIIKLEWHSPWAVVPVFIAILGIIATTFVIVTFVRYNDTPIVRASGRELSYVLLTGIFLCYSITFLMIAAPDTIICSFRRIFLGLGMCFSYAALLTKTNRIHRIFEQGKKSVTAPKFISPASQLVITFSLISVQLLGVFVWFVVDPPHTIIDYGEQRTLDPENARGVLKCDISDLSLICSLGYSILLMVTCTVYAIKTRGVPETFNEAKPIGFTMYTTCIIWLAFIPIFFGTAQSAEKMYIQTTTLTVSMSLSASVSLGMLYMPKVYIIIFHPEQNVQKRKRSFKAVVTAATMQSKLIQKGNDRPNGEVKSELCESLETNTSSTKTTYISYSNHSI

SMILES | z-score
CNC(=S)Nc1cc(Cl)ccc1Oc1ccccc1 | 0.287
Cc1ccc(NC(=O)NNC(=O)c2cccs2)cc1 | 0.53
Cc1cc2c(cc1C)C(=O)NC(C)(C)C2 | 5.66 (active)
CCOC(=O)N1CCN(C(=O)c2ccc3c(=O)n(Cc4ccc(Cl)cc4)c(=S)[nH]c3c2)CC1 | 0.798
COc1ccccc1C(=O)NCC1CCN(c2ccc(S(=O)(=O)N3CCOCC3)cc2)CC1 | -0.35
COc1ccc(C(=O)NCc2cn3ccsc3n2)cc1OC | -0.547
Cc1ccccc1OC(=O)n1c(=S)oc2cc(Cl)ccc21 | 1.42
CCN(CC)S(=O)(=O)c1cc(C)c(C)cc1Br | 0.329
COc1ccccc1C(=O)NNC(=S)NC(=O)c1ccco1 | 1.4
O=C(NCCCN1CCOCC1)c1ccc2c(=O)n(CCc3ccccc3)c(=O)[nH]c2c1 | 1.15
Clc1ccc(N=c2ssnc2Cl)cc1 | -0.0573
CCc1nc2ccccc2[nH]1 | 0.00543
CCCCc1nc(NCc2ccccc2)c(C#N)c2c1COC(C)(C)C2 | 0.531
c1ccc(CCNc2nc(-c3cccnc3)cs2)cc1 | -0.023
O=C1c2ccccc2NC(c2ccco2)N1O (configuration not stated) | -0.422
O=C(c1ccc(CS(=O)(=O)c2ccc(Br)cc2)o1)N1CCN(c2ncccn2)CC1 | 3.31 (active)
Cc1c(O)ccc(/C(Cc2ccc3ccccc3n2)=N\O)c1O | -0.308
CCc1ccc(-c2nc(CN3CCC(C(=O)NCCN(CC)c4ccccc4)CC3)c(C)o2)cc1 | 1.17
Cc1c(Br)c([N+](=O)[O-])nn1C(C)C(=O)NCc1cccs1 (configuration not stated) | -0.152
CSc1ccccc1NC(=O)Nc1ccc(F)c(Cl)c1 | -0.197
Cc1ccc(C(=O)O/N=C\c2ccc(N3CCOCC3)c([N+](=O)[O-])c2)cc1 | -0.0662
COc1ccc(OC)c(NC(=S)N2CCN(C/C=C/c3ccccc3)CC2)c1 | -0.183
COc1ccc(NC(=O)C2CCCN(S(=O)(=O)c3cccs3)C2)cc1OC (configuration not stated) | -0.257
COc1cccc(CSc2nc3ccccc3[nH]2)c1 | 2.68

SMILES | z-score
COc1ccccc1-n1c(SCC(=O)NC2CCS(=O)(=O)C2)nc2cc([N+](=O)[O-])ccc21 (configuration not stated) | -0.116
Cc1nc2ccccn2c1-c1nnco1 | 0.116
C=CCNC(=S)NNC(=O)c1ccc(OCCCC)cc1 | -0.162
COCC(=O)Nc1nnc(COc2ccc(Cl)cc2)s1 | 0.279
CCn1c(-c2cccc(Br)c2)n[nH]c1=S | 2.35
CC(C)n1c(=S)[nH]c2ccccc21 | -0.0644
COc1cc(NC(=O)c2ccc(COCC(F)(F)F)o2)cc(OC)c1OC | 2.1
CC(c1ccco1)N(C(=O)c1ccccc1NS(=O)(=O)c1cc([N+](=O)[O-])ccc1Cl)c1ccccn1 (configuration not stated) | 2.18
Cc1cc(-c2n[nH]c(=S)n2CC(C)C)cs1 | -0.405
CCCCNC(=O)Cn1nc([N+](=O)[O-])c([N+](=O)[O-])c1C | -0.27
CCCCN(C)C1=CC2=CC(=C(C#N)C#N)CCC2CC1 (configuration not stated) | 5.11 (active)
Nc1c(C(O)(C(F)(F)F)C(F)(F)F)cc(C(O)(C(F)(F)F)C(F)(F)F)c2ccccc12 | 0.066
CCOC(=O)NC(NC(=O)OCC)C(=O)c1ccccc1 | -0.227
Cc1cc([N+](=O)[O-])ccc1-c1ccc(C2Nc3ccccc3C(=O)N2O)o1 (configuration not stated) | 3.53 (active)
COc1cc2c(cc1OC)C(C1C(=O)CCCC1=O)N(C(=O)CCl)CC2 (configuration not stated) | -0.173
Cc1cc(C)c2c(N)c(C(=O)c3cccc(Cl)c3)sc2n1 | -0.231
CCN1CCN(Cc2ccccc2NC(=O)Nc2ccc(C)cc2)CC1 | 0.088
O=C(NC(=S)N1CCCc2ccccc21)c1ccccc1 | 4.54 (active)
Cc1ccc(C)c(NC(=S)NC(NC(=O)/C=C/c2ccccc2)C(Cl)(Cl)Cl)c1 (configuration not stated) | -0.264
CCCCn1c(-c2csc(CC)c2)n[nH]c1=S | 2.15
CCOC(=O)Cc1csc(NC(=O)c2cccc(OC)c2)n1 | 0.0443
Cc1ccc(Cl)cc1NC(=O)Cn1cccc1 | -0.44
c1coc(Cn2c(SCc3nc4ccccc4[nH]3)nnc2-c2cccs2)c1 | -0.59
Cc1ccc(C(=O)NC2(C(F)(F)F)N=C3SCCN3C2=O)cc1 (configuration not stated) | 2.91

SMILES | z-score
CCn1c(=O)n(Cc2ccco2)c(=N)c2c3c(sc21)COC(C)(C)C3 | -0.025
COc1ccc(NC(=O)CSc2nc3ccccc3c(=O)n2CCCN2CCCCC2)c(OC)c1 | 3.69 (active)
Cc1ccc(CCSc2ccc(C(C)C)cc2)cn1 | -0.399
CCCCNC(=S)NNC(=O)c1ccco1 | -0.0425
CCOC(=O)c1ccc(NC(=O)CSc2nnc(COc3ccccc3)n2C)cc1 | -0.177
CS(=O)(=O)N1CCN(c2ccccc2NC(=O)c2ccco2)CC1 | -0.175
COc1ccc(OC)c(-c2cc(C(=O)Nc3cc(C)on3)no2)c1 | 0.941
Cc1ccc(C2C3=C(NCCN=C3c3ccccc3)C(=O)N2c2ccccc2)cc1 (configuration not stated) | 3.18 (active)
Cc1ccccc1NCc1ccc(O)c2ncccc12 | 0.65
C/C(=N\NC(=O)COc1ccccc1F)c1cc2ccccc2o1 | -0.0133
CCN(CC)c1ccc(C(=O)N/N=C(\C)c2ccc(OC)c(OC)c2)cc1 | 0.585
Cc1cc(-c2n[nH]c(=S)n2/N=C/c2cccs2)n[nH]1 | -0.233
CCn1c(SCC(=O)Nc2ccc(C)cc2)nc2nc3c(cc2c1=O)CCCC3 | 0.307
COc1ccc(S(=O)(=O)N(CCc2ccccc2)CC(=O)NC(C)C)cc1 | -0.387
CC1CCCCN1CCNC(=O)c1ccc2c(=O)n(CCc3ccccc3)c(=O)[nH]c2c1 (configuration not stated) | 0.188
O=C(COC(=O)c1ccc2c(=O)n3c(nc2c1)CCC3)Nc1ccccc1F | -0.441
O=C(/C=C/c1ccc(Cl)cc1Cl)NC(=S)Nc1ccc(CN2CCOCC2)cc1 | 0.0804
CCCC(=O)OCC(=O)Nc1ccc(N=Nc2ccccc2)cc1 | 0.427
CCOC(=O)C(NC(=O)CC)(N1CCc2ccccc2C1)C(F)(F)F (configuration not stated) | -0.138
COc1cccc(-c2nc(-c3ccc(NC(=O)Cc4ccccc4OC)cc3)no2)c1 | 0.363
CCCCC(c1nnnn1C1CCCC1)N1CCN(C2CCCCC2)CC1 (configuration not stated) | -0.391
O=C(CC(=O)c1cc(Cl)ccc1O)c1ccccc1 | 3.32 (active)
Brc1ccc(-c2nc(-c3cccnc3)no2)o1 | -0.481
O=C(NC(=S)N1CCCc2ccccc21)c1ccc([N+](=O)[O-])cc1 | 14.7 (active)

From PubChem BioAssay AID488969 (Vanderbilt High Throughput Screening Facility, 2010)
